This note sets out measurements from PubChem BioAssay AID493179 (National Center for Advancing Translational Sciences (NCATS), 2011).

Inconclusive results are not listed. The source made the active and inactive calls. Calls follow the shape of the dose curve; as a rule, active = well fitted inhibition curve with a large enough effect; inconclusive = small, poorly fitted or top-dose-only effect; inactive = flat fitted curve, though single readings scatter.

This assay is described as follows: Secondary Assay for General miRNAs Modulators and/or Inhibitors/Activators of miR-21: miR-30 Firefly Luciferase Assay for second round cherrypicks. The settings on record: HeLa miR-30 FLuc reporter, luminescence, 48 h; series mostly up to 38.3 µM. The source says: MLPCN Grant: 1 R21 NS059478-01 Assay Provider: Qihong Huang, The Wistar Institute NCGC Assay Overview: MicroRNAs (miRNAs) are endogenously encoded small (~20-25 nucleotides), nonprotein-coding RNAs that are involved in post-transcriptional repression of target messenger RNAs (mRNAs) (Le and Hannon, 2004). Estimated to be involved in the regulation of 30% of all protein-coding mRNAs (Filipowicz et al., 2008), miRNAs play a significant role in many biological processes including cellular differentiation and tissue development (Ghildiyal and Zamore, 2009). […] Compounds active in the miR-21 FLuc assay were clustered using Leadscope and active chemical series were prioritized based on chemical properties, potential for medicinal chemistry optimization, and SAR. Within each chemical series, representative compounds were re-acquired to test for activity in a secondary assay based on the quality of their CRC, efficacy, and potency. The secondary assay to determine if compounds active in the miR-21 FLuc assay were potentially specific for miR-21 and were not general modulators of the miRNA pathway was another cell-based FLuc reporter gene assay, this time targeting miR-30. Compounds found active in both the miR-21 FLuc and miR-30 FLuc assays are not considered miR-21 specific compounds, and may be general miRNA modulators.
NCGC Assay Protocol Summary: Reagents: HeLa cells stably expressing firefly luciferase (FLuc) under the control of a CMV promoter (upstream) and a miR-30 binding sequence directly downstream of the gene. These cells also stably express miR-30. Control compounds used were compound C3 (provided by collaborator), N6-phenyladenosine (MP Biomedicals, 0215379625), and DMSO. Assay Summary: 6uL of HeLa miR-30-FLuc cells in assay buffer (DMEM, Invitrogen #21063-029; 10% FBS, HyClone #SH30071.03) were dispensed at 1000cells/well (1.7 x 10^5 cells/mL) into Greiner solid-white TC-treated 1536-well plates using a Multidrop Combi (Thermo Fisher Scientific). Plates were incubated for one hour at 37 degree Celsius, 95% humidity, 5% CO2. These assay plates were then treated with 23nL of compound or DMSO using a Kalypsys pin tool, which allows for delivery of a 24-point titration of each compound to the assay plate, with a final compound concentration ranging from approximately 40uM to 5pM. Assay plates were then incubated for 48 hours. After incubation, plates were allowed to come to RT for one hour prior to delivery of 3uL of 3X luciferase detection reagent. After a 15 minute incubation to allow for cell lysis, luciferase activity was measured using a ViewLux CCD imager (PerkinElmer), with an average exposure time of 2-12 seconds. Keywords: NIH Roadmap, MLPCN, MLSMR, qHTS, miR-21, miR-30, microRNA, firefly luciferase, FLuc.
Turning to `Cc1cccc(NC(=O)Nc2ccc(Br)cc2)n1`, the Potency was 4.49 µM (active). Regarding `Cc1ccc(NC(=O)c2ccc(-c3ccccc3)s2)cc1`, the Potency was 5.04 µM (active). Regarding `CN(c1ccccc1)S(=O)(=O)c1nnc(NC(=O)c2ccco2)s1`, the Potency entry was “inactive”. For `CCOC(=O)c1cccc(NC(=O)c2cc(CN3CCCC3)on2)c1`, the Potency was 4.49 µM (active). The entry for `CC(C)(C)C1CCc2nc(NC(=O)Cc3ccc(Cl)cc3)sc2C1` (stereo not given) is “inactive”; for `COc1ccc(CNc2nc(-c3ccco3)nn2C(=O)c2ccccc2Cl)cc1` it is 22.5 µM (active); for `CCc1cc(C(=O)Nc2ccccc2)cs1` it is 2.83 µM (active). The figure for `Cc1cc(C)c2c(N)c(C(=O)Nc3ccccc3C(F)(F)F)sc2n1` is 11.3 µM (active). Take `Cc1ccc(-n2ncc3c(Nc4ccc5c(c4)OCCO5)ncnc32)cc1Cl`: the Potency is 10 µM (active). Take `Cc1ccc2nc(-c3ccc(NC(=O)c4ccc(S(C)(=O)=O)cc4)cc3)sc2c1`: the Potency result is “inactive”.

With `CCCCc1nn2c(=O)cc(COC(=O)c3cccc(NC(=O)c4cccc(C)c4)c3)nc2s1`, the Potency is 4 µM (active). For the compound `CCC(=O)Nc1sc(C(=O)Nc2ccccc2)c(C)c1C(=O)OC`, the Potency is 11.3 µM (active). Regarding `COc1ccccc1N1CCN(C(=O)c2nc(-c3ccc(C)cc3)n3c2CCCCC3)CC1`, the Potency result was “inactive”. For the compound `COc1ccc(Nc2nc(C)c3ccccc3n2)cc1`, the Potency is 11.3 µM (active).

Take `Cc1ccccc1NC(=O)c1cc2c([nH]c1=O)CC(C)(C)CC2=O`: the Potency is 0.634 µM (active). With `CC(=O)O[C@H]1C[C@@]2(C)[C@@H](C[C@@H](O)[C@H]3[C@@]4(C)CC[C@@H](O)[C@@H](C)C4CC[C@@]32C)/C1=C(\CCC=C(C)C)C(=O)O` (stereo not given in full), the Potency entry was “inactive”. Regarding `CCOC(=O)C1CCN(C(=O)c2ccc(-n3ccc4ccccc43)s2)CC1`, the Potency was 11.3 µM (active).

Consider `COCCNC(=O)c1ccc2c(c1)ncn2-c1ccc(F)c(F)c1`, for which the Potency is 22.5 µM (active). The figure for `CCCOc1ccc(OC(=O)c2ccc(-c3ccc(CCC)cn3)cc2)cc1` is 1.59 µM (active); for `C/C(=N/NC(=O)c1ccccc1)c1ccc(NC(=O)C(F)(F)F)cc1` it is “inactive”; for `O=C(Nc1sc2c(c1C(=O)NCc1ccco1)CCCC2)c1cc(=O)c2ccccc2o1` it is 7.11 µM (active). Regarding `CCC(C)NC(=O)CCCn1c(=O)c2cccn2c2ccccc21` (stereo not given), the Potency result is “inactive”. The entry for `CN(C)c1ccc(CNC(=O)C2COc3ccccc3C2)cc1` (stereo not given) is “inactive”; for `CC(c1ccccn1)N(C)C(=O)c1ccc2nc(Cc3cccc(Cl)c3)oc2c1` (stereo not given) it is 6.34 µM (active); for `CC(C)(C)CC(=O)Nc1nnc(-c2cccs2)s1` it is 5.04 µM (active). As for `Cc1ccccc1OCc1nc2c3cnn(-c4ccccc4F)c3ncn2n1`, the Potency was 20 µM (active).

Consider `Cc1ccccc1C(=O)Nc1nnc(-c2ccco2)o1`, for which the Potency is 12.6 µM (active). For `CC(=O)N1CCc2cc(CNC(=O)Cc3ccc(F)cc3)ccc21`, the Potency was 10 µM (active). On to `CCc1ccc(C(=O)NCc2cccs2)s1`, for which the Potency was 20 µM (active). As for `Cc1cc(N2CCN(C)CC2)nc2ccc(NC(=O)c3ccccc3F)cc12`, the Potency was 10 µM (active). The figure for `Cc1ccc(C(=O)Nc2ccc3c(c2)ncn3C)cc1` is 2.83 µM (active); for `Cc1ccc(-c2cc(C(=O)NCC3CCCO3)no2)cc1` (stereo not given) it is 3.56 µM (active). For `CC(C)c1cc(C(=O)Nc2cccnc2)no1`, the Potency was 3.56 µM (active). Consider `Cc1ccc2c(Cl)c(C(=O)Nc3ccc4c(c3)OCO4)sc2c1`, for which the Potency is 1.59 µM (active). The figure for `CCC(C)C(=O)N1CCCC(c2nc(-c3cccs3)no2)C1` (stereo not given) is 6.34 µM (active); for `CCCCN1CCc2c([nH]c3ccccc23)C1=O` it is 11.3 µM (active); for `O=C(NC1CCCCCC1)C1CCN(C(=O)N2CCOc3ccc(Cl)cc32)CC1` it is “inactive”. As for `CC(=O)c1ccc(Oc2ncnc3c2oc2ccccc23)cc1`, the Potency is 3.18 µM (active). The entry for `CCC(CC)C(=O)Nc1nnc(S(=O)(=O)N2CCCCCC2)s1` is “inactive”; for `CCOCCCNC(=O)c1cc2c(=O)n3ccccc3nc2s1` it is 11.3 µM (active).
